Common to all, as to assay: DAPPL (digital affinity profiling via proximity ligation, sequencing); 10 mM Tris-HCl pH 7.5, 50 mM NaCl, 1 mM DTT, 4% glycerol, room temperature, 30 min; GST-TFs on glutathione beads, 16-mer random dsDNA library, 0.1% formaldehyde crosslink after washing; high values mean tight binding
Holding throughout (settings): protein: recombinant; tags: N-terminal GST; dsDNA, one strand shown

The target of one test is T1, ELK1 (Homo sapiens, UniProt P19419 1-428).
T1 sequence: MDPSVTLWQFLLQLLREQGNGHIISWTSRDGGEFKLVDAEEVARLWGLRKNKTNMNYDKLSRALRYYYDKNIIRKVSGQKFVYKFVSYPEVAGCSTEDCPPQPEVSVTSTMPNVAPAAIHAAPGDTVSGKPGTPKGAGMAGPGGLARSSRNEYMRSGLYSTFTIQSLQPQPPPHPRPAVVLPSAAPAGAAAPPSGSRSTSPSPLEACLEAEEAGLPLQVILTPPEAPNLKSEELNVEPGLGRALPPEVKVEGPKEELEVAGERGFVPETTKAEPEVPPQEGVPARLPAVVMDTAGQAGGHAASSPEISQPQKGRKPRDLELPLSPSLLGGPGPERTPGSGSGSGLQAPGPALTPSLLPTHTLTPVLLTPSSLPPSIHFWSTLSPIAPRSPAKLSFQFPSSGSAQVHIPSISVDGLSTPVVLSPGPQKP
Summed up:
(§1)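 Binding signal is given per hexamer as its read frequency for a factor divided by its frequency in the tag-only sample. GST-fused human transcription factors were expressed in yeast, captured on glutathione beads, barcoded with DNA and pooled with that sample, then incubated with 200 nmole of a 16-mer random double-stranded DNA library in Tris/NaCl/DTT/glycerol buffer for 30 min at room temperature. The pools were then washed, crosslinked, proximity-ligated, amplified by PCR and sequenced on an Illumina NextSeq500.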

A further test concerns the target T2, ERG (Homo sapiens, UniProt P11308 1-479).
T2 sequence: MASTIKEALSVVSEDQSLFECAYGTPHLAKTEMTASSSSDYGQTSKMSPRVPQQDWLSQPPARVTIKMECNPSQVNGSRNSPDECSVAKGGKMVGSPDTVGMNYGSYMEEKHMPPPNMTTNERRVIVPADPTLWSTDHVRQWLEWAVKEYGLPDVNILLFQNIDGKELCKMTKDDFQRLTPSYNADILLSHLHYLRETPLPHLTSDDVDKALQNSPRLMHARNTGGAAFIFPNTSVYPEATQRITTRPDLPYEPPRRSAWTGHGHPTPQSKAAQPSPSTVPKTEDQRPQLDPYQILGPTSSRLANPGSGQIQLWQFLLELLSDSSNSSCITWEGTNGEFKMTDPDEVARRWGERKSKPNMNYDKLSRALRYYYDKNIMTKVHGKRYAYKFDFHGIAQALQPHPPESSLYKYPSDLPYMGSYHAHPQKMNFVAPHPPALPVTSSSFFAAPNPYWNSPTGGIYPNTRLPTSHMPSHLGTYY
In outline: as §1

A further test addresses T3, EHF (Homo sapiens, UniProt Q9NZC4 1-300).
T3 sequence: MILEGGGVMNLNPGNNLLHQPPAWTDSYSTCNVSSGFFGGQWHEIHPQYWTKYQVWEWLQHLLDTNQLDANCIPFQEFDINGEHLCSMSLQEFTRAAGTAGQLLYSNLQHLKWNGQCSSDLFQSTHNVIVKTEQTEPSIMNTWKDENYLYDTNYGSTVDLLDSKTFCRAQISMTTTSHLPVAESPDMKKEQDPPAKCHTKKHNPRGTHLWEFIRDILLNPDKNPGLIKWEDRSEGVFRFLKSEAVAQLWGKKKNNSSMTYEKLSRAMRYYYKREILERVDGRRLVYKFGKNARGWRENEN
Summed up: as §1

The next test deals with SPIB (Homo sapiens, UniProt Q01892 1-262). In outline: as §1
Sequence of SPIB (Q01892 whole entry): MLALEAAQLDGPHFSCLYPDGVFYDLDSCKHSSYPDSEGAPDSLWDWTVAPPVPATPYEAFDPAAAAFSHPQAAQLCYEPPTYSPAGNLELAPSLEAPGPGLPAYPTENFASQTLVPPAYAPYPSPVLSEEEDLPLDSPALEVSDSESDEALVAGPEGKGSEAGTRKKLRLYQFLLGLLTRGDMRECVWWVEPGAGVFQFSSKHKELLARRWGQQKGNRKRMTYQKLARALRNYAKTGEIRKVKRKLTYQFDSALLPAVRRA
The target in the next test is T4, ELK3 (Homo sapiens, UniProt P41970 1-407).
T4 sequence: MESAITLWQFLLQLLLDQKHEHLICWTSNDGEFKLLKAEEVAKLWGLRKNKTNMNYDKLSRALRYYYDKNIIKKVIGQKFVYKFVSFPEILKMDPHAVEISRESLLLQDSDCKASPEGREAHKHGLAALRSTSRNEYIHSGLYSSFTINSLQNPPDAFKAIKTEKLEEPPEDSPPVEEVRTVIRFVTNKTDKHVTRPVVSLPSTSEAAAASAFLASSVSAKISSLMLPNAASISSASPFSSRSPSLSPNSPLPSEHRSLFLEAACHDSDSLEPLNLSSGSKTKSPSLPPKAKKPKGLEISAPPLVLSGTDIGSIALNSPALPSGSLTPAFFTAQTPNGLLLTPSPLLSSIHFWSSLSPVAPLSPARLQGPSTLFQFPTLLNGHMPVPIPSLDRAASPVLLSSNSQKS
Summed up:
as §1

A further test addresses T5, FEV (Homo sapiens, UniProt Q99581 1-238).
T5 sequence: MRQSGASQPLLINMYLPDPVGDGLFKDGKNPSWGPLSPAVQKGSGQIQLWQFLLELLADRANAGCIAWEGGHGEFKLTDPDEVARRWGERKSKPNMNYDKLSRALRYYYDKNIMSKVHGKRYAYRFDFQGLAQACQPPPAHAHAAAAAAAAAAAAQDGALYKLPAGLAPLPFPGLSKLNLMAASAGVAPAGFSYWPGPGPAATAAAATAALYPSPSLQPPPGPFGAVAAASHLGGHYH
In outline:
as §1

For the next test, the target named is T6, ELK4 (Homo sapiens, UniProt P28324-2 1-405).
T6 sequence: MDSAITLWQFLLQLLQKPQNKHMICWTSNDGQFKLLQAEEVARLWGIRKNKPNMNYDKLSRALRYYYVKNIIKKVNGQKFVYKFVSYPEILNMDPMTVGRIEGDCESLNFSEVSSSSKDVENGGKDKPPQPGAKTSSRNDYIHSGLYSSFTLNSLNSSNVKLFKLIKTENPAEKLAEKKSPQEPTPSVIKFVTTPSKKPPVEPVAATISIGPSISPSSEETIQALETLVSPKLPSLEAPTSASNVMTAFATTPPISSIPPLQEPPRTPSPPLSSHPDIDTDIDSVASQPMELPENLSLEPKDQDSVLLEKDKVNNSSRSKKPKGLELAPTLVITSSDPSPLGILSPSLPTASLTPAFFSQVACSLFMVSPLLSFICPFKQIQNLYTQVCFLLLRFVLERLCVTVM
Summed up:
as §1

In the next test the target is T7, ETV2 (Homo sapiens, UniProt O00321 1-342).
T7 sequence: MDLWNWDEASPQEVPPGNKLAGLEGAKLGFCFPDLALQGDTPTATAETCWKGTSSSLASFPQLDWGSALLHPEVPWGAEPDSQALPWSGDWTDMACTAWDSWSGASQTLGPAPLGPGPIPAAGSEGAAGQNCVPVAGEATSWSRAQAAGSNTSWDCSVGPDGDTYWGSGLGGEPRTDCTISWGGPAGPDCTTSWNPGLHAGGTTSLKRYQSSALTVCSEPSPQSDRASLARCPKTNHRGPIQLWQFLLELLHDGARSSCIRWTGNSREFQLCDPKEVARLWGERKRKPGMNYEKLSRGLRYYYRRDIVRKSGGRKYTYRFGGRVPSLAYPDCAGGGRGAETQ
In outline: as §1

For a further test, the target named is T8, ETV3L (Homo sapiens, UniProt Q6ZN32 1-361).
T8 sequence: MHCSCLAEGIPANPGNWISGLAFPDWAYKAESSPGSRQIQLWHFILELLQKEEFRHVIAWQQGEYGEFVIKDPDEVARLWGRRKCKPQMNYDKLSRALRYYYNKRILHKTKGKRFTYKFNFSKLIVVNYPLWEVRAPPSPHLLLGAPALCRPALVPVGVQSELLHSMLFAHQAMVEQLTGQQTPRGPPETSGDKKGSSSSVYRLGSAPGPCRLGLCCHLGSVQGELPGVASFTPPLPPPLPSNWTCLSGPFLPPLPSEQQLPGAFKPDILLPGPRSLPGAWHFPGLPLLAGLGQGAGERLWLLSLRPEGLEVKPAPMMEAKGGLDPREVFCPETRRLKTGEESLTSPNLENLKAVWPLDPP
Summed up:
as §1

The target in a further test is T9, ETV3 (Homo sapiens, UniProt P41162-2 1-143).
T9 sequence: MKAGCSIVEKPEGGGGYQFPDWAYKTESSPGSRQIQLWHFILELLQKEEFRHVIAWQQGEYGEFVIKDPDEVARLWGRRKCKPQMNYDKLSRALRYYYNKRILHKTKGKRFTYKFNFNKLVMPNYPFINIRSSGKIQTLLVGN
In outline: as §1

The target of a further test is ETV6 (Homo sapiens, UniProt P41212 1-452). Summed up:
as §1

Sequence of ETV6 (P41212 whole entry): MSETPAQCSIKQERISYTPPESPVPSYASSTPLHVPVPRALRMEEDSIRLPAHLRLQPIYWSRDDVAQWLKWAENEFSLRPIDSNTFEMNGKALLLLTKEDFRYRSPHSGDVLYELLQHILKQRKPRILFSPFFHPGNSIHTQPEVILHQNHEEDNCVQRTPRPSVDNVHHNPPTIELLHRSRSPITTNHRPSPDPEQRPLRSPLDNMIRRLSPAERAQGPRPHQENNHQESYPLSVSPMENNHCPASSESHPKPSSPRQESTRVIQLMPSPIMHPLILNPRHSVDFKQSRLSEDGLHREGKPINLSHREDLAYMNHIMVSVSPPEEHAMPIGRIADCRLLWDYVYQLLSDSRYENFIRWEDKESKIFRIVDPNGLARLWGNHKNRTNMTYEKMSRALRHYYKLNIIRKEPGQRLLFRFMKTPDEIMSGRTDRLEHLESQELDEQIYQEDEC

For CCGGCG, the binding signal with ELK1 is 1.09 fold enrichment (6-mer frequency, TF over GST control); in the test with ERG, 1.09 fold enrichment (6-mer frequency, TF over GST control); with EHF, 1.03 fold enrichment (6-mer frequency, TF over GST control); with SPIB, 1.15 fold enrichment (6-mer frequency, TF over GST control); in the test with ELK3 it was 1.02 fold enrichment (6-mer frequency, TF over GST control); with FEV, 1.25 fold enrichment (6-mer frequency, TF over GST control). Moreover, the binding signal is 1.14 fold enrichment (6-mer frequency, TF over GST control) with ELK4; 1.04 fold enrichment (6-mer frequency, TF over GST control) in the test with ETV2; 1.07 fold enrichment (6-mer frequency, TF over GST control) with ETV3L; 1.05 fold enrichment (6-mer frequency, TF over GST control) with ETV3; 1.11 fold enrichment (6-mer frequency, TF over GST control) in the test with ETV6.

For the origin of these results see article PMC7862700, “An all-to-all approach to the identification of sequence-specific readers for epigenetic DNA modifications on cytosine”.
